Screens deposited in PubChem by National Center for Advancing Translational Sciences (NCATS).
Only a selection was taken, and hits are over-represented in it overall.
12-LOX inh: inhibitors of human 12S-lipoxygenase ALOX12; P18054; purified 12hLO, xylenol orange hydroperoxide absorbance; Potency, µM (doses to about 108 µM), actives largely listed as inhibitors; 580,000 compounds, 1.1% hits; AID 1671190
Target sequence (P18054 whole entry, looked up): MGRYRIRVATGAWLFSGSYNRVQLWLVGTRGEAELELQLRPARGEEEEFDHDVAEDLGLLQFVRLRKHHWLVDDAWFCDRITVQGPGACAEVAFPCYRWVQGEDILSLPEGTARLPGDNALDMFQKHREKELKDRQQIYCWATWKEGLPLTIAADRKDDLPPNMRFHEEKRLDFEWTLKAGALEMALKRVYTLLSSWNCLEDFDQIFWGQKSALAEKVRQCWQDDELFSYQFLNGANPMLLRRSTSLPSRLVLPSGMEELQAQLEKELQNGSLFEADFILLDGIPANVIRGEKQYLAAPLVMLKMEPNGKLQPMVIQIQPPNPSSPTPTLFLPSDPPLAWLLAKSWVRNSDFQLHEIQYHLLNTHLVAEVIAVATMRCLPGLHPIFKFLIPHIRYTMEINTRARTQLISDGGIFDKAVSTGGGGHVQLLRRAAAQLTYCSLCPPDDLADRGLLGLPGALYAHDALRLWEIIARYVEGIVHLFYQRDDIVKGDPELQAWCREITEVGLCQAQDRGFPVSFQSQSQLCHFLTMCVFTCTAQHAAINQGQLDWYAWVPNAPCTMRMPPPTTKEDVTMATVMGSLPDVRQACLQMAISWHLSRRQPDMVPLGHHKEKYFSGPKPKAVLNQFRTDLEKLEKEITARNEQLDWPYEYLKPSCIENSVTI
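Purified human 12hLO at 150 nM in 25 mM Hepes, 0.01% Triton X-100, pH 7.0, preincubated 15 min at room temperature with compound. Reaction started with 40 uM arachidonic acid, 30 min at room temperature. Hydroperoxide measured by Fe-xylenol orange, 573/405 nm absorbance ratio.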
HT1080NT lethal: kills 2HG-producing HT-1080-NT fibrosarcoma cells; HT-1080-NT fibrosarcoma viability, CellTiter-Glo ATP luminescence, 48 h; Potency, µM (highest dose often 46.1 µM), actives largely listed as cytotoxic; 360,000 compounds, 1.6% hits;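 note: NT is the 2HG producing partner of a matched IDH1 knockdown line; nearly all actives have a fitted effect of over 55% in size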
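HT-1080-NT fibrosarcoma cells (2HG-overproducing), 750 cells/well in RPMI with 5% FBS, dosed after 2 h and incubated 48 h at 37C. CellTiter-Glo luminescence normalized to DMSO and no-cell wells; concentration-response curves fitted and classed.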
IL1B secr inh: inflammasome signaling inhibition, IL-1 beta readout | activity change, % at 57.5 µM | THP-1 LPS/ATP IL-1B secretion, AlphaLISA, 16 h; stronger effect = lower value | 360,000 compounds, 4.7% hits | AID 743279; in the data active = activity change below about -50%; inconclusive = mostly about -30% to -49%
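THP-1 cells pretreated 1 hr with compounds (up to 57.5 uM final), then stimulated with LPS (250 ng/mL final) plus ATP (1.25 mM final); secreted IL-1B measured by AlphaLISA after 16 hr, decreased signal indicating inhibition.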
DT40 TDP1 CPT: growth inhibition of DT40 Tdp1-/-;hTDP1 cells with camptothecin (screen for TDP1 inhibitors); chicken DT40 Tdp1-/-;hTDP1 cells + 20 nM CPT, ATP luminescence, 48 h; Potency, µM (highest dose often 46.2 µM), most hits filed as inhibitors; 420,000 compounds, 12% hits; note: nearly all actives have a fitted effect of over 55% in size
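Cell growth measured by CellTiter-Glo luminescence after a minimum 48 h, 37 C compound exposure with 20 nM CPT in Tdp1-knockout DT40 cells stably expressing hTDP1, seeded 400/well; qHTS titration format.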
HT1080 IDH1KD tx: HT-1080 IDH1 knockdown cell toxicity (counter line). HT-1080 IDH1 knockdown viability, ATP luminescence, 48 h. Potency, µM (top dose mostly 46.1 µM), most hits filed as cytotoxic. 360,000 compounds, 2% hits
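% activity derives from luminescence (CellTiter-Glo), normalised to DMSO and no-cell wells. HT-1080-IDH1KD cells, 750/well, had 48 h compound exposure at 37 °C.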
DT40 TDP1 no CPT: qHTS for Inhibitors of human tyrosyl-DNA phosphodiesterase 1 (TDP1): qHTS in cells in absence of CPT; DT40 Tdp1-/- hTDP1 cells, no CPT, ATP luminescence, 48 h; Potency, µM (top dose mostly 46.2 µM), hits mostly inhibitors; 420,000 compounds, 15% hits; AID 686978, 2013; note: nearly all actives have a fitted effect of over 55% in size
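Growth kinetics read by CellTiter-Glo luminescence after ≥48 hr at 37 °C. Cells: DT40 Tdp1-/- stably carrying human TDP1, 400 per well, compound exposure in the absence of CPT (DMSO vehicle).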
A number is an active result; – = inactive; ? = inconclusive; · = no result shown; [ ] = another dose, or the depositor's remark. Unless noted, calls come from the whole dose curve; as a rule, active = well fitted curve in the direction sought with a large enough effect; inconclusive = small, poorly fitted or top-dose-only effect, or another doubt; inactive = no such curve, though single readings can be large; an effect the other way counts as inactive or inconclusive.

SMILES	12-LOX inh	HT1080NT lethal	IL1B secr inh	DT40 TDP1 CPT	HT1080 IDH1KD tx	DT40 TDP1 no CPT
Oc1c(CN2CCOCC2)cc(COCc2ccccc2)c2cccnc12	?	?	–	4.61µM	13µM	4.11µM
CC(=O)N1CCN(CCS(=O)(=O)c2ccc(Br)cc2)CC1	?	–	-53.2	–	–	–
O=C(CCC1N=C2c3ccccc3N=C(SCc3ccc(Cl)cc3)N2C1=O)NC1CCCCC1 (stereo not given)	–	·	·	–	·	13µM
CCOC(=O)N1CCc2c(sc3c2c(=O)n(Cc2ccccc2)c(=O)n3CC(=O)Nc2ccc(C)cc2C)C1	–	·	·	–	·	–
COC(=O)c1c(C)cccc1C1CN=NC12Cc1ccccc1C2=O (stereo not given)	–	–	-90	15µM	–	?
COc1ccccc1CNc1nc(NCc2cccc(OC)c2OC)c2sccc2n1	?	21µM	-90	4.6µM	?	7.3µM
COc1ccc(-c2nc(CSc3nc4ncccc4[nH]3)c(C)o2)cc1OC	–	·	·	?	·	20.6µM
COc1ccc(C(=O)N2CCN(C(=O)C3COc4ccccc4O3)CC2)cc1OC (stereo not given)	–	–	–	–	–	–
COCCN(CCOC)C(=O)COc1cc2oc(=O)cc(C)c2cc1Cl	–	·	·	·	·	·
COc1cccc(CN(C)Cc2cccn2C)c1	–	·	·	·	·	·
CCC(Sc1nnc(C)n2c1cc1sccc12)C(=O)Nc1ccccc1F (stereo not given)	?	·	·	?	·	21µM
COc1cc(NC(=O)CC2SCCNC2=O)cc(OC)c1OC (stereo not given)	–	·	·	·	·	·
CC1=C(O)C(=O)CO1	25µM	·	·	·	·	·
CCOc1ccc(C(=O)Nc2c(C(=O)N3CCN(c4ccccc4F)CC3)oc3ccccc23)cc1	–	·	·	?	·	–
COc1cccc(OCc2cc(C(=O)N3CCN(C)C(c4ccccc4)C3)no2)c1 (stereo not given)	·	–	–	26µM	–	?
O=C(Oc1ccc(N(Cc2cccs2)C2=NS(=O)(=O)c3ccccc32)cc1)c1ccccc1Cl	–	–	–	6.51µM	–	5.8µM
COc1ccc(F)cc1-c1cc(NC=O)c2ncc(-c3cc(OC)c(OC)c(OC)c3)n2c1	–	?	–	2.31µM	?	3.26µM
CC(C)c1ccc(CN(C)CC(=O)NC(N)=O)cc1	–	·	·	·	·	·
Clc1ccc(N/N=C/c2ccncc2)cc1Cl	?	–	–	–	?	?
O=[N+]([O-])c1ccc2nc(C3CCCCC3)[nH]c2c1	–	–	–	?	–	?
COc1ccc(NC(=O)c2cc(C3CCCCN3C(=O)c3cc(C(C)(C)C)nn3C)on2)c(C)c1 (stereo not given)	–	–	–	?	–	21µM
CC(C)(C)OC(=O)NC(Cc1ccccc1)C(=O)NCCCC(=O)O (stereo not given)	–	–	–	–	–	–
C[N+]1(CC2COC3(CCCCC3)O2)CCCCC1 (stereo not given)	?	–	–	–	–	–
Cc1cccc(NC(=O)CS(=O)(=O)c2nc(-c3ccccc3)cn2-c2cccc(Cl)c2)c1C	–	·	·	23µM	·	18µM
CCC(=O)c1cc(Br)ccc1OCC(=O)N1CCN(S(=O)(=O)c2ccccc2)CC1	–	–	-58	?	–	23µM
SMILES	12-LOX inh	HT1080NT lethal	IL1B secr inh	DT40 TDP1 CPT	HT1080 IDH1KD tx	DT40 TDP1 no CPT
O=C(NNC(=S)NC(=O)c1ccc(Br)cc1)c1ccc([N+](=O)[O-])cc1	45µM	–	–	?	–	23µM
Cc1cccc(C)c1NC(=O)C1(C)CSCC(=O)N1Cc1cccc(F)c1 (stereo not given)	?	–	–	–	–	–
COCCNC(=O)c1ccc(OC2CCN(C/C=C/c3ccc(F)cc3)CC2)c(Cl)c1	–	·	·	·	·	·
CCCNC(=O)C(C)NC(=O)c1ccc2ccccc2n1 (stereo not given)	–	·	·	·	·	·
O=C(NCC12CCCC=C1N(Cc1ccccc1)C(=O)CC2)C1CCC1 (stereo not given)	–	·	·	·	·	·
O=C(O)/C=C/c1ccc(-c2ccccc2)s1	–	·	·	·	·	·
Cc1ccc(-c2nnc(-c3ccccc3)o2)cc1	–	–	–	–	–	?
Cc1ccc(Cl)cc1N1CCN(C(=O)c2cc(S(=O)(=O)N3CCC(C)CC3)cn2C)CC1	–	·	·	23µM	·	15µM
CCCCCCCCSC1=CC(=O)C(OC)=C(OC)C1=O	?	–	–	1.16µM	–	1.03µM
Cc1cc(C)c2c(n1)sc1c(N3CCN(C)CC3)ncnc12	–	–	·	?	–	13µM
CCOC(=O)C(C(=O)OCC)N(C#N)c1nc(N(C)C)nc(N(C)C)n1	–	–	-100	–	–	–
Cc1ccc(Sc2nnc(Cc3ccccc3)c3ccccc23)cc1	?	–[9.24 µM]	-89	26µM	–	23µM
CCc1noc(-c2ccn3c(CNC(=O)c4ccccc4Cl)nnc3c2)n1	–	·	·	·	·	·
COC(=O)CS(=O)(=O)c1nc2ccccc2nc1N1CCCCC1	–	·	·	20.6µM	·	13µM
CC(c1ccccc1)N(C)S(=O)(=O)c1cccc2nsnc12 (stereo not given)	–	·	·	·	·	·
Cc1ccc(Cl)cc1NC(=O)C1CCCCC1	–	·	·	·	·	·
COCCNc1nc2c(c(=O)n(C)c(=O)n2C)n1Cc1cccc(C)c1	–	–	–	6.51µM	–	7.31µM
CCOC(=O)c1cnc2c(OC)cccc2c1Nc1cc(C(=O)O)ccc1C	–	·	·	·	·	·
N=C1CCC(=N)c2c1c(O)c1ccccc1c2O	·	23µM	?	?	?	?
COC(=O)c1cc(NS(=O)(=O)c2ccc(NC(C)=O)cc2)cc(C(=O)OC)c1	–	–	–	–	–	–
Cc1cccn2c(=O)c(/C=C(\C#N)C(=O)NC3CCS(=O)(=O)C3)c(Oc3ccc(F)cc3)nc12 (stereo not given)	?	?	–	?	?	20.6µM
Cc1cccc(N/N=C(/c2ccccc2)c2ccc(F)cc2)c1C	5µM	·	·	·	·	·
CCOc1ccccc1NC(=O)C1CC(=O)N(c2n[nH]c3ccccc23)C1 (stereo not given)	–	·	·	·	·	·
COCCCNCc1ccco1	–	·	·	·	·	·
CCn1ncc(N2CCC(NC(=O)c3ccc(OC)cc3)CC2)cc1=O	–	·	·	·	·	·
